Values without a mark were called inactive. Results filed as inconclusive are left out. Entries that show only a call come without a potency. Activity calls are given as the source filed them. Unless noted, calls come from the whole dose curve.
How the values were obtained:
[1] = Nuclear factor erythroid 2-related factor 2/antioxidant responsive element (Nrf2/ARE) small molecule agonists: qHTS cell viability counter screen in human keratinocytes (AID 1919968; active = well fitted curve in the direction sought with a large enough effect in the repeat runs; an effect the other way counts as inactive or inconclusive; note: nearly all actives have a fitted effect of over 55% in size)
How it was run: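 Cells of the KeratinoSens line were plated at 1,500 per well and left for 5 h before compound transfer from DMSO stocks. After a 23 h incubation (37 C, 5% CO2), CellTiter-Fluor was added. Signal was taken as fluorescence intensity 1 h later.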

[2] = target: Gonadotropin-releasing hormone receptor (Homo sapiens) (UniProt P30968); assay: Human gonadotropin-releasing hormone receptor (GnRHR) small molecule agonists, calcium flux assay in GnRHR-HEK293 cells (AID 1920063); note: nearly all actives have a fitted effect of over 35% in size
Gonadotropin-releasing hormone receptor (Homo sapiens), sequence (P30968 whole entry, looked up): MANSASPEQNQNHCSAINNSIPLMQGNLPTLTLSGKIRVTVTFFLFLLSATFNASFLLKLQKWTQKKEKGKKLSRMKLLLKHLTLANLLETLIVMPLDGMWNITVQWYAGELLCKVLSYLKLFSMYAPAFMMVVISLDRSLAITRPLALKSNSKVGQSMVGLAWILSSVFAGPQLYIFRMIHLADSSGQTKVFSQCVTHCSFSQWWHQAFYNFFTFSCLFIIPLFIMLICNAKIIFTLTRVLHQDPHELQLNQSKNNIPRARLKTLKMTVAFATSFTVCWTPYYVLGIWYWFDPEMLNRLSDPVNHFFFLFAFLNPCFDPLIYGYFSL
How it was run: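 Compounds dissolved in DMSO are pin-transferred onto dye-loaded GnRHR-HEK293 cells, which were seeded 18 h before at 37 C/5% CO2. Calcium signal is read as fluorescence intensity at 1 s intervals for 3 min.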

[3] = target: KiSS-1 receptor (Homo sapiens) (UniProt Q969F8); assay: Human kisspeptin (KISS1R) small molecule agonists, calcium flux assay in KISS1R-HEK293 cells (AID 1920064; active = well fitted curve in the direction sought with a large enough effect in the repeat runs; an effect the other way counts as inactive or inconclusive)
KiSS-1 receptor (Homo sapiens), sequence (Q969F8 whole entry, looked up): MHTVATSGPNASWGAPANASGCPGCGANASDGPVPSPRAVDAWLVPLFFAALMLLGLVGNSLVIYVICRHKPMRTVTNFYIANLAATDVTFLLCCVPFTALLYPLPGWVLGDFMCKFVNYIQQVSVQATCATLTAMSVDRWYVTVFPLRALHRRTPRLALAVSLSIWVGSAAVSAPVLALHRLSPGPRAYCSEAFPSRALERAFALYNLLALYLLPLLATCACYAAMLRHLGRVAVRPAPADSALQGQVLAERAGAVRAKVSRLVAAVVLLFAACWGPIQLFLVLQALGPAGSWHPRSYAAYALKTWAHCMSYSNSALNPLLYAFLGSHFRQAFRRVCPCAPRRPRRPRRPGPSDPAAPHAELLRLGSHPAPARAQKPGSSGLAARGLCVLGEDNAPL
How it was run: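 Cell line: HEK293, stable human KISS1R. Dye loading 1 h at 37 C after 18 h culture. Read: kinetic fluorescence, 480/540 nm, 3 min at 1 s intervals.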

[4] = G protein-coupled receptor (GPCR) small molecule agonists, calcium flux assay: HEK293 wild type cell line counter screen (AID 1920065)
How it was run: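 Tox21 10K compounds, 15 concentrations each in triplicate, pin-transferred in DMSO onto dye-loaded cells; kinetic read at 480/540 nm for 3 min, 1 s intervals.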

[5] = p53 small molecule agonists, cell-based qHTS assay with human liver microsomes (AID 1963577);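 note: p53 response element beta-lactamase reporter cells with liver microsomes plus NADPH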
How it was run: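 16 h, 37 C exposure of p53RE-bla cells to compounds with human liver microsomes and NADPH (0.5 mg/mL final each); detection via LiveBLAzer mixture, 2 h dark at room temperature.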

[6] = p53 small molecule agonists, cell-based qHTS assay with rat liver microsomes (AID 1963578)
How it was run: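 With rat liver microsomes and NADPH present (0.5 mg/mL final each), p53RE-bla cells are treated with compound for 16 h at 37 C. LiveBLAzer detection mixture is then applied for 2 h at room temperature in the dark.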

[7] = p53 small molecule agonists, cell-based qHTS assay: qHTS cell viability counter screen (AID 1963581); note: nearly all actives have a fitted effect of over 45% in size
How it was run: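 ATP content measured by luminescence in HCT-116 p53RE-bla cells treated 16 h at 37 C, same wells as the reporter screen.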

[8] = p53 small molecule agonists, cell-based qHTS assay (AID 1963582; active = well fitted activation curve with a large enough effect in the signal ratio in the repeat runs, not every such curve was filed as active; the % refers to the signal ratio)
How it was run: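 16 h compound exposure (37 C) of p53 response element–bla cells, preceded by 5 h recovery at 37 C/5% CO2; read-out via LiveBLAzer B/G FRET substrate, 2 h RT, fluorescence intensity.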

[9] = target: 5-hydroxytryptamine receptor 2A (Homo sapiens) (UniProt P28223); assay: 5-hydroxytryptamine receptor 2A (HTR2A) small molecule antagonists, cell-based qHTS assay (AID 1963586); note: nearly all actives have a fitted effect of over 45% in size
5-hydroxytryptamine receptor 2A (Homo sapiens), sequence (P28223 whole entry, looked up): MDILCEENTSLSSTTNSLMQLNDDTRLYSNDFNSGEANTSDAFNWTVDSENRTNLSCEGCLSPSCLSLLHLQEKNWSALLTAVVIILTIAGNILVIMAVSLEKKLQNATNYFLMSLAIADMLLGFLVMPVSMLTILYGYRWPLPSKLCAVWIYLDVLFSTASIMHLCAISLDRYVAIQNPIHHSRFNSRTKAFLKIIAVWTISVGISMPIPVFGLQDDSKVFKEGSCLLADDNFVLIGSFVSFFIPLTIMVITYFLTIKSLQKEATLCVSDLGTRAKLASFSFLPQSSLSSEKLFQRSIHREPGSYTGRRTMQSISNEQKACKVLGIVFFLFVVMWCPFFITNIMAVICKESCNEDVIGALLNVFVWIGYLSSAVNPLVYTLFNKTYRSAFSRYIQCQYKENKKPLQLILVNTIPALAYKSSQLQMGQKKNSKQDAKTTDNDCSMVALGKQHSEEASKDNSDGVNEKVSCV
How it was run: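 CHO cells stably expressing human HTR2A were plated for 18 h at 37 C, then loaded with calcium dye for 1 h. Compounds were preincubated 5 min at room temperature before DOI (4 nM solution) was added. Kinetic fluorescence was read for 3 min.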

[10] = target: Muscarinic acetylcholine receptor M1 (Homo sapiens) (UniProt P11229); assay: Cholinergic receptor muscarinic 1 (CHRM1) small molecule antagonists, cell-based qHTS assay (AID 1963588); note: nearly all actives have a fitted effect of over 40% in size
Muscarinic acetylcholine receptor M1 (Homo sapiens), sequence (P11229 whole entry, looked up): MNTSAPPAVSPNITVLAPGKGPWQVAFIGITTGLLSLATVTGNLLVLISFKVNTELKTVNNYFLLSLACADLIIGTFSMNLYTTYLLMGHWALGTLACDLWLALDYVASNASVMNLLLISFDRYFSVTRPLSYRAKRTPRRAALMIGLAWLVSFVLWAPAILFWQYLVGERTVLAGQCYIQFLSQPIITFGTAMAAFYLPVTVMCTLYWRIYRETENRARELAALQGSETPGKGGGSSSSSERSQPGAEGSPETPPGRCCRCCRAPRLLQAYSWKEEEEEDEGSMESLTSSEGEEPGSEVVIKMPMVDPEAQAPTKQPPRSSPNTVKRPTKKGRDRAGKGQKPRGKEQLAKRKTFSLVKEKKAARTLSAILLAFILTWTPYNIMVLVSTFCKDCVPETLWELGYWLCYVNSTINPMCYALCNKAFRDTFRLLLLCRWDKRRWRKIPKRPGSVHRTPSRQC
How it was run: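 Compounds were tested at 15 concentrations in three independent runs. Dye-loaded CHRM1-CHO cells were exposed 5 min at room temperature before stimulation by acetylcholine added at 50nM. Intracellular calcium was read kinetically on FDSS for 3 min.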

[11] = target: Muscarinic acetylcholine receptor M1 (Homo sapiens) (UniProt P11229); assay: Cholinergic receptor muscarinic 1 (CHRM1) small molecule agonists, cell-based qHTS assay (AID 1963589); note: nearly all actives have a fitted effect of over 35% in size
How it was run: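 Homogeneous fluorescence calcium flux, agonist mode. Human M1-expressing CHO cells; compound dosed at 15 concentrations, three independent runs; signal sampled every 1 sec.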

[12] = cAMP Responsive Elements (CRE) small molecule agonists, cell-based qHTS assay (AID 1963590)
How it was run: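 HEK 293T cells stably bearing CRE-bla were plated at 2,000 cells per well and rested 18 h. Compounds, positive controls or DMSO were added for 3 h at 37 C. LiveBLAzer B/G substrate was then loaded for 2 h at room temperature.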

[13] = cAMP Responsive Elements (CRE) small molecule antagonists, cell-based qHTS assay (AID 1963591; active = well fitted inhibition curve with a large enough effect in the signal ratio in the repeat runs, not every such curve was filed as active; the % refers to the signal ratio; note: potency is the fitted concentration of half-maximal effect)
How it was run: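 First, CRE-bla HEK293T cells settled 18 h at 37 C. Next, compound and 0.25 uM final NKH477 were applied for 3 h. Last, LiveBLAzer B/G substrate was loaded for 2 h at room temperature.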

[14] = target: Beta-2 adrenergic receptor (Homo sapiens) (UniProt P07550); assay: Adrenergic beta2 receptor (ADRB2) small molecule antagonists, cell-based qHTS assay (AID 1963592); note: series mostly up to about 92 µM; nearly all actives have a fitted effect of over 50% in size
Beta-2 adrenergic receptor (Homo sapiens), sequence (P07550 whole entry, looked up): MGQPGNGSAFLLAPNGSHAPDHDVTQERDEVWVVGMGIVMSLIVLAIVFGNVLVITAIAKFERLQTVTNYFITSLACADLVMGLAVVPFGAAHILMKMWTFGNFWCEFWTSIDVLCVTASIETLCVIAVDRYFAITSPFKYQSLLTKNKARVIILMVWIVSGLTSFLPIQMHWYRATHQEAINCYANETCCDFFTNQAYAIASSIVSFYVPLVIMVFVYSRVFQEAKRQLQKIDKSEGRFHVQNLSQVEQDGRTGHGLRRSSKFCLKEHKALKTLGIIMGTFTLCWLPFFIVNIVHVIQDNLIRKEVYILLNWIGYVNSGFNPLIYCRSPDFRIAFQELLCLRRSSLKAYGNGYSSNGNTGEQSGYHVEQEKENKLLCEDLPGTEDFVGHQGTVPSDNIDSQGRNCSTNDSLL
How it was run: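 Assay format: CHO-ADRB2 cells, 18-20hr seeding at 37C/5% CO2, then compound plus 1nM isoproterenol agonist mix for 0.5hr RT. Homogeneous time-resolved fluorescence cAMP detection after 1hr, expressed as 665/615 nm ratio.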

[15] = target: Beta-2 adrenergic receptor (Homo sapiens) (UniProt P07550); assay: Adrenergic beta2 receptor (ADRB2) small molecule agonists, cell-based qHTS assay (AID 1963593);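 note: CHO cells stably overexpressing human ADRB2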
How it was run: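 CHO cells stably over-expressing ADRB2 were plated overnight at 37C, then dosed with compounds plus a stimulation mix containing 100uM IBMX and 25uM Ro-20-1724 for 0.5hr at room temperature. cAMP was measured by HTRF competition, 1hr.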

[16] = target: D(2) dopamine receptor (Homo sapiens) (UniProt P14416); assay: Dopamine D2 receptor (DRD2) small molecule agonists, cell-based qHTS assay (AID 1963594); note: nearly all actives have a fitted effect of over 35% in size
D(2) dopamine receptor (Homo sapiens), sequence (P14416 whole entry, looked up): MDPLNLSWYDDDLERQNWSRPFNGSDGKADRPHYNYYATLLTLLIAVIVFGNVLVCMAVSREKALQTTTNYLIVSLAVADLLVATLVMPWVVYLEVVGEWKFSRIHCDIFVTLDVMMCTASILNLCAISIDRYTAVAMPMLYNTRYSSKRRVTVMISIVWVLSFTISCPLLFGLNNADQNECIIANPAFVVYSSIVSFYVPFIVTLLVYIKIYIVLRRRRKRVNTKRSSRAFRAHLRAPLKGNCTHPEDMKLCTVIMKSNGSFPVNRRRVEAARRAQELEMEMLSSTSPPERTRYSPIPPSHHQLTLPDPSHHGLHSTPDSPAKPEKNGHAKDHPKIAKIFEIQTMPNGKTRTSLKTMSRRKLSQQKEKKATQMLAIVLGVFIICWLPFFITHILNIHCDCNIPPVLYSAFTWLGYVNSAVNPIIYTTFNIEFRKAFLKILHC
How it was run: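 cAMP accumulation in DRD2-HEK293 cells measured by HTRF after 1 h detection; compounds added 10 min before NKH477 (200nM […]) forskolin-analogue stimulation, 30 min at room temperature, with Ro20-1724 present at 0.1 mM final.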

[17] = target: D(2) dopamine receptor (Homo sapiens) (UniProt P14416); assay: Dopamine D2 receptor (DRD2) small molecule antagonists, cell-based qHTS assay (AID 1963595; active = well fitted inhibition curve with a large enough effect in the signal ratio in the repeat runs, with a control signal flat; the % refers to the signal ratio)
How it was run: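 HEK293 cells stably expressing DRD2 were preincubated with 0.1 mM Ro20-1724, then with compound for 10 min at room temperature. Cells were stimulated with 200 nM NKH477 plus 12 nM quinpirole for 30 min, and cAMP was read by HTRF.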

[18] = p53 small molecule agonists, cell-based qHTS assay with human liver microsomes: qHTS cell viability counter screen (AID 1963579); note: nearly all actives have a fitted effect of over 45% in size
How it was run: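 In this multiplexed counter screen, the reporter plates were subsequently treated with CellTiter-Glo so that cell viability, reflected by luminescence, could be recorded for p53RE-bla cells dosed 16 h with compounds under microsomal activation (HLM and NADPH).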

[19] = target: 5-hydroxytryptamine receptor 2A (Homo sapiens) (UniProt P28223); assay: 5-hydroxytryptamine receptor 2A (HTR2A) small molecule agonists, cell-based qHTS assay (AID 1963587); note: nearly all actives have a fitted effect of over 30% in size
How it was run: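 Kinetic calcium-flux fluorescence (2 min, 1 sec intervals) after compound addition in agonist mode. HTR2A-CHO cells were cultured 18 h, then dye-loaded 1 h at 37 C.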

[20] = p53 small molecule agonists, cell-based qHTS assay with rat liver microsomes: qHTS cell viability counter screen (AID 1963580); note: nearly all actives have a fitted effect of over 45% in size
How it was run: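 Cytotoxicity counter screen: intracellular ATP read by CellTiter-Glo luminescence in the p53 reporter wells. HCT-116 p53RE-bla cells were treated for 16 h at 37 C alongside rat liver microsomes and NADPH, each 0.5 mg/mL final.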

Row | Compound | Potency [1] | Potency [2] | Potency [3] | Potency [4] | Potency [5] | Potency [6] | Potency [7] | Potency [8] | Potency [9] | Potency [10] | Potency [11] | Potency [12] | Potency [13] | Potency [14] | Potency [15] | Potency [16] | Potency [17] | Potency [18] | Potency [19] | Potency [20]
1 | CCOC(=O)/C=C/c1ccccc1 | inactive | inactive | inactive | inactive | inactive | inactive | inactive | inactive | inactive | inactive | inactive | inactive | inactive | inactive | inactive | inactive | inactive | – | – | –
2 | COc1cc(NS(=O)(=O)c2ccc(N)cc2)nc(C)n1 | inactive | inactive | inactive | inactive | inactive | – | inactive | inactive | inactive | inactive | inactive | inactive | inactive | inactive | inactive | inactive | inactive | inactive | inactive | –
3 | CCOc1ccc(NC(C)=O)cc1N | inactive | inactive | inactive | inactive | inactive | – | inactive | inactive | – | inactive | inactive | – | inactive | inactive | – | inactive | inactive | – | inactive | inactive
4 | CC1(CO)CN(c2ccccc2)NC1=O (centres undefined) | inactive | inactive | inactive | inactive | inactive | – | inactive | inactive | inactive | inactive | inactive | inactive | inactive | – | inactive | inactive | inactive | inactive | inactive | inactive
5 | CC/C=C1/OC(=O)c2ccccc21 | inactive | inactive | inactive | inactive | inactive | – | inactive | – | inactive | inactive | inactive | inactive | inactive | inactive | – | inactive | inactive | – | inactive | –
6 | CCC(=O)Oc1ccc(/C(CC)=C(\CC)c2ccc(OC(=O)CC)cc2)cc1 | inactive | inactive | inactive | inactive | inactive | inactive | inactive | – | inactive | inactive | inactive | inactive | inactive | inactive | – | inactive | inactive | – | inactive | –
7 | c1ccc(B(c2ccccc2)c2ccccc2)cc1 | inactive | inactive | inactive | inactive | – | inactive | inactive | inactive | inactive | inactive | inactive | inactive | 28.5 µM (active) | inactive | – | inactive | inactive | inactive | inactive | inactive
8 | CC(C(=O)O)c1ccc2c(c1)[nH]c1ccc(Cl)cc12 (centres undefined) | inactive | inactive | inactive | inactive | inactive | – | inactive | – | inactive | inactive | – | – | – | inactive | inactive | inactive | inactive | inactive | inactive | inactive
9 | Nc1nc2ccccc2n1Cc1ccc(F)cc1 | inactive | inactive | inactive | inactive | inactive | – | inactive | inactive | – | inactive | inactive | inactive | inactive | inactive | – | – | inactive | – | – | inactive
10 | CC(C)(C)c1cc(CO)cc(C(C)(C)C)c1O | inactive | inactive | inactive | inactive | inactive | inactive | – | – | inactive | – | inactive | inactive | – | inactive | – | inactive | inactive | – | inactive | –
11 | Cc1ccccc1N=Nc1ccc(N=Nc2c(O)ccc3ccccc23)c(C)c1 | inactive | inactive | inactive | inactive | inactive | – | inactive | inactive | inactive | inactive | inactive | inactive | inactive | inactive | inactive | inactive | inactive | inactive | – | inactive
12 | NO | inactive | inactive | inactive | inactive | – | inactive | inactive | inactive | inactive | inactive | inactive | inactive | inactive | inactive | inactive | – | inactive | inactive | inactive | inactive
13 | CC(C)(C)C(=O)c1ccccc1 | inactive | inactive | inactive | inactive | – | inactive | inactive | inactive | inactive | inactive | – | inactive | inactive | inactive | – | inactive | inactive | inactive | inactive | inactive
14 | CC(=O)OCC(C)OC(C)=O (centres undefined) | inactive | inactive | inactive | inactive | – | inactive | inactive | inactive | inactive | – | inactive | inactive | inactive | inactive | – | inactive | inactive | inactive | inactive | inactive

— PubChem BioAssay (Tox21)
